Reference: PMC4336329 (PLoS ONE, 2015)
In all, about 310,000 compounds went through this assay and about 14,000 (4.5%) showed an effect of 50% or more. The effect is printed as a negative number. Shown is part of a subset that was picked to be rich in strong results.

target: human ether-à-go-go-related gene (hERG) potassium channel (human, UniProt Q12809); test: primary screen, population patch clamp on CHO cells stably expressing hERG; higher = less effect of the substance
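Further: peak tail current of the secondary pulse compared with the same well before compound.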

Sequence of human ether-à-go-go-related gene (hERG) potassium channel (Q12809 whole entry, looked up): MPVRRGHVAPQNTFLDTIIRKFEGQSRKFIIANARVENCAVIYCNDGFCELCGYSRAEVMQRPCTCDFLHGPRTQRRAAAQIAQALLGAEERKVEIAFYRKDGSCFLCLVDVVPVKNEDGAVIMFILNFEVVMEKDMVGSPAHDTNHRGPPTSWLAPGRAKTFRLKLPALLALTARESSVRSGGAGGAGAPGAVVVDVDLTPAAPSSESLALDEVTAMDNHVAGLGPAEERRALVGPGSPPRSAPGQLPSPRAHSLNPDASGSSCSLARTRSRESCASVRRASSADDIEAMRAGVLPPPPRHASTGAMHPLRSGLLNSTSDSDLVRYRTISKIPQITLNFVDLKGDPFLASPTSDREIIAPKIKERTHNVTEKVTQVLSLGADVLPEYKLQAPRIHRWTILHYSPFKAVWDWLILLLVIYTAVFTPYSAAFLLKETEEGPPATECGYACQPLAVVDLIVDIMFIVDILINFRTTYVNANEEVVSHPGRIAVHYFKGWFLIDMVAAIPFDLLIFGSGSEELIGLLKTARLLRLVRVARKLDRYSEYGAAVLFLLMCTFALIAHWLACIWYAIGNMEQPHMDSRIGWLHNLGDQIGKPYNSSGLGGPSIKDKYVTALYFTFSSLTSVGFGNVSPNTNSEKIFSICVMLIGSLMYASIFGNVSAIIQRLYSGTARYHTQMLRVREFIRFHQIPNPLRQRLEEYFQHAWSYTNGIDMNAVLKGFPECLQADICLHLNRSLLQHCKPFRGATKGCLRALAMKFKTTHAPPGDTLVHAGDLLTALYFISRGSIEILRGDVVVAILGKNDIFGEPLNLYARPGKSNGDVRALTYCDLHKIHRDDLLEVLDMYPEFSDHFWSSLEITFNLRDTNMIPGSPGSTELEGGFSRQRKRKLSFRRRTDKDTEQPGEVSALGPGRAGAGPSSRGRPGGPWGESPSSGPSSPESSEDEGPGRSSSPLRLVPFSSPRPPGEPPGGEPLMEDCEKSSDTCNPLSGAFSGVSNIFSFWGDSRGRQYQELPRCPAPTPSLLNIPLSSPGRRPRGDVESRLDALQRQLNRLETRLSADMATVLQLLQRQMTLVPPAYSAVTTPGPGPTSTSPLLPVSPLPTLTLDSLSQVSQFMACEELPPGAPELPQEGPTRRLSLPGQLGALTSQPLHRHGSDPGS

Structure (SMILES)	hERG current change (%, negative = inhibition) at 10uM [%]
CCOC(=O)C1CCN(S(=O)(=O)c2c(C)[nH]c(=O)[nH]c2=O)CC1	-0.439
Cn1c(SCC(=O)Nc2ccccc2C(F)(F)F)nc2c(c1=O)SCC2	-57
O=C(Cn1nc(Cc2cccnc2)c2ccccc2c1=O)NCC1CCCO1 (centres unmarked)	9.7
CCOC(=O)N1CCC(NS(=O)(=O)c2cc3c(cc2C)NC(=O)CO3)CC1	-7.84
COc1cc(OC)nc(NC(=O)CSc2nc3ccccc3[nH]2)n1	-1.61
COc1ccc(CCNCc2ccc(SC)cc2)cc1	-73.2
CSCCC(NS(=O)(=O)c1ccc(Cl)cc1)C(=O)OCc1c(Cl)cccc1Cl (centres unmarked)	6.45
Cl.NC(N)=Nc1nc(-c2ccccc2)c2cc(Cl)ccc2n1	-67.9
O=C(c1cccc(S(=O)(=O)N2CCN(c3ccc(F)cc3)CC2)c1)N1CCCCCCC1	-45.2
O=[N+]([O-])c1ccc(N2CCN(c3ccccc3)CC2)cc1	4.77
CCn1ncc(/C=N\NC(=O)c2cc(-c3ccc(C)cc3C)nc3ccccc23)c1C	-8.84
Cc1nonc1NC(=O)CSc1nc(CCC2CCCC2)nc2ccccc12	3.64
Cc1n[nH]c(C)c1S(=O)(=O)N1CCC(C(=O)N2CCn3c2nc2ccccc23)CC1	-3.79
Cc1noc(C(=O)Nc2c(C)nn(Cc3ccccc3)c2C)c1Cl	4.71
Cc1nn(Cc2ccccc2)c(C)c1C(=O)NCc1ccccc1	6.55
O=C(O)c1cccc(NC(=O)C23CC4CC(C2)CC(n2cnc(Cl)n2)(C4)C3)c1	6.02
CC(Oc1ccc(F)cc1)C(=O)N(CCC1=CCCCC1)c1c(N)n(Cc2ccccc2)c(=O)[nH]c1=O (centres unmarked)	-52
CCCc1nn(C)c2c1C(c1ccncc1)C(C#N)=C(N)O2 (centres unmarked)	15.4
OC1CCCN(CC(O)COC(c2ccccc2)c2ccccc2)C1 (centres unmarked)	-18
Cc1ccc(C(=O)Nc2ccc(C)c(S(=O)(=O)Nc3ccccc3Cl)c2)s1	-6.43
Cc1noc(C)c1COc1ccccc1C(=O)NC1CCC(C)CC1 (centres unmarked)	0.497
O=C(NC(Nc1nc2ccc([N+](=O)[O-])cc2s1)(C(F)(F)F)C(F)(F)F)c1ccccc1Cl	-23.1

Structure (SMILES)	hERG current change (%, negative = inhibition) at 10uM [%]
CCOc1ccc(S(=O)(=O)n2nnc3ccccc32)cc1C	14.6
O=C(O)CC1(CC(=O)Nc2ccc(Cl)cc2C(=O)c2ccccc2)CCCC1	6.78
COc1ccccc1NC(=O)CN1CCN(CC(=O)Nc2ccc3c(c2)OCCO3)CC1	-34.4
COc1ccc(OCC(O)CNC(=O)Nc2cc(C)cc(C)c2)cc1 (centres unmarked)	0.613
O=c1nc2n(c3c4c(sc13)CCC4)CCC2	5.51
Cc1ccc(C(=O)NCC(=O)OCC(=O)Nc2ccc(Cl)cc2C(F)(F)F)cc1C	-4.47
S=C(Nc1ccccn1)NC1CCCC1	-17.6
CCOc1ccc2c(C)c(C(=O)O)oc2c1OCC	16.5
O=C(Nc1cccc(F)c1)C1C2C=CC3(CN(CCCN4CCOCC4)C(=O)C13)O2 (centres unmarked)	-8.87
COc1ccccc1NC(=S)N1CCN(C/C=C/c2ccccc2)CC1	-0.974
N#CC(C(=O)NC1CC1)c1nc2ccccc2nc1N1CCCC1 (centres unmarked)	-7.63
CC(C)OCCCNC(=O)c1ccc(Br)cc1	-8.3
CCCCNC(=O)Nc1nnc(SCC(=O)OCC)s1	-91.2
CC(=O)CCc1ccc(OCC(O)CNC2CCCc3ccccc32)cc1.O=C(O)C(=O)O (centres unmarked)	-49
O=C(Cn1cc(C(=O)C2CC2)c2ccccc21)Nc1ccc(F)cc1	-20.5
Cc1cc(NC(=O)CSc2nnc(-c3ccc(Br)o3)n2Cc2ccccc2)no1	-51.2
Cc1ccc(S(=O)(=O)NC(C)(C)CN2CCCCC2)cc1	3.77
Cc1ccc(S(=O)(=O)N2CCCC(c3nnc4n3-c3ccccc3SC4)C2)cc1 (centres unmarked)	-92.8
Cc1ccccc1C(=O)N1CCC(C(=O)Nc2ccccc2N2CCCC2)CC1	-0.721
COc1cc(C(=O)NCc2ncccc2C)ccc1OC1CCN(C(C)=O)CC1	6.34
O=C(Nc1ccccc1)N(CCCN1CCOCC1)Cc1ccccc1F	-20.6
CCN1CCN(C(CNS(=O)(=O)c2ccc(Br)cc2)c2cccnc2)CC1 (centres unmarked)	-65.8
